Shn3 inh set2: Schnurri-3 reporter inhibition in Clone20 osteoblasts | inhibition, % at 12.5 µM | AID 588674 | 360,000 compounds, 0.52% hits | Clone20 osteoblast Shn3 3'UTR firefly luciferase, 24 h;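 active means mean inhibition of at least 75% with every replicate also reaching 75%; inconclusive means mean inhibition at least 75% but some replicate below; inactive means mean inhibition below 75%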
Jurkat NFkB inh: lowers PMA/ionomycin-induced NF-kB signal in Jurkat cells; PMA/ionomycin-induced NF-kB luciferase reporter, luminescence; inhibition, % at 4 µM; 330,000 compounds, 0.53% hits; in the data active means inhibition above about 50%
Gli-Sufu antag: blocks Gli-Sufu signaling in a luciferase reporter. 340,000 compounds, 0.74% hits. inhibition, % at 5 µM. Sufu-KO-LIGHT fibroblasts, Gli luciferase reporter luminescence;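 active means inhibition above about 55%, limit read from the data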
aSyn 5UTR inh: 5' untranslated region of α-synuclein, MLPCN primary screen; alpha-synuclein 5'UTR reporter, inhibitor activity; inhibition, % (tested at 7.5 µM); 300,000 compounds, 0.82% hits; in the data active means inhibition above about 60%; inconclusive means no clear call, values can overlap the other calls;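 further: H4 neuroglioblastoma cells stably carrying SNCA 5'UTR luciferase fusion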
TAG inh: reduces triacylglycerol accumulation in H9c2 cells; 230,000 compounds, 0.66% hits; inhibition, % at 12.5 µM; Nile Red lipid (TAG) fluorescence; cells loaded with 200 µM oleic acid;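 active means pattern-corrected inhibition of lipid staining of at least 50% with the nuclear-stain viability signal not falling by more than 50%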
697 NFkB inh: lowers PMA/ionomycin-induced NF-kB signal in 697 B cells; 330,000 compounds, 0.33% hits; 697 B-cell NF-kB luciferase reporter, 16 h; inhibition, % at 4 µM; in the data active means inhibition above about 35%
Numbers stand for hits; - = inactive; ? = inconclusive; . = no result given. In the library only some 2.3% were active in any assay of this set; here they are far more common.

SMILES	Shn3 inh set2	Jurkat NFkB inh	Gli-Sufu antag	aSyn 5UTR inh	TAG inh	697 NFkB inh
Cc1ccc(C(=O)Nc2ccc(C(=O)NCC3CCCO3)cc2)cc1 (stereo not drawn)	-	-	-	-	.	-
CC1=C(C#N)C(Nc2cccc(C)n2)(C(F)(F)F)C(=O)N1 (stereo not drawn)	-	-	-	-	-	-
CC1CN(c2ccc([N+](=O)[O-])c(NCCOc3ccc(Cl)cc3)c2)CC(C)N1 (stereo not drawn)	-	-	-	104	.	-
O=C(N/N=C\c1ccc([N+](=O)[O-])s1)c1cncc(Br)c1	-	-	-	77.2	.	-
COc1ccc(C(=O)NC(=S)Nc2ccc3oc(=O)ccc3c2)cc1[N+](=O)[O-]	-	-	-	-	-	-
CCCCCCCC/C=C\CCCCCCCC(=O)NCCc1ccc(O)c(O)c1	90.8	-	57.3	.	-	-
Cc1nc2ccc(NC(=O)c3ccc(Cl)c(S(=O)(=O)N(C)c4ccccc4)c3)cc2s1	-	-	-	-	.	-
CCCCN(CCCC)S(=O)(=O)c1ccc(C(=O)Nc2nnc(COC)o2)cc1	-	-	-	62	-	-
COc1ccc(-c2nc3ccc(C)cn3c2NCc2ccccc2)cc1SC1CCCCC1	98	-	-	-	-	-
COc1ccc(C(=O)NCC(c2ccco2)N2CCc3ccccc3C2)cc1 (stereo not drawn)	-	-	-	-	-	-
COc1cc(C#Cc2c(-c3cncn3C)n(C)c3ccc(-c4ccc(OC)nc4)cc23)cc(OC)c1	94	-	-	.	103	-
O=C(Cc1ccc(-n2c(=O)c3ccccc3n(Cc3ccc(F)cc3)c2=O)cc1)NCC1CCCO1 (stereo not drawn)	-	-	-	-	.	-
O=C(N/N=C/c1ccc(Br)s1)c1cccc([N+](=O)[O-])c1	-	-	-	69.8	.	-
CCOC(=O)Cn1c2c(c(=N)c3c1CCC3)CCCC2	-	-	-	-	.	-
CCN(CC(=O)Nc1c(F)cccc1F)C(=O)/C=C/c1ccc(S(=O)(=O)N2CCCCCC2)cc1	-	-	-	78	-	-
CN(C)CCC(=O)C(Cc1ccccc1)c1ccccc1 (stereo not drawn)	-	-	-	98.9	-	-
CC(=O)Nc1ccc(S(=O)(=O)Nc2cccc3cccnc23)cc1	-	-	-	-	.	-
COc1cccc(/C=C/C(=O)Nc2ccc(N3CCOCC3)cc2)c1OC	-	-	-	-	-	-
O=C(Nc1cccc(C(F)(F)F)c1)c1ccc2sc([C@H]3C[C@H](O)[C@@H](CO)O3)nc2c1	-	.	.	.	-	.
COC(=O)CC1=C(c2ccc([N+](=O)[O-])cc2)CCC1=O	-	.	-	.	-	.
CCCn1c(COc2ccccc2OC)nc2ccccc21	-	-	-	-	-	-
COc1ccc(-c2cn3cc(C)ccc3n2)cc1F	-	-	-	77.5	-	-
C[n+]1c(-c2ccccc2)cc2c(=Cc3ccc([N+](=O)[O-])cc3)c3ccccc3n21	-	.	-	.	-	.
Cc1ccc(Cl)cc1N1CCN(C(=O)C2CCN(S(=O)(=O)c3cccnc3)CC2)CC1	-	-	-	-	-	-
c1csc(-c2nc(NCC3CCCO3)c3ccccc3n2)c1 (stereo not drawn)	-	-	-	-	.	-
SMILES	Shn3 inh set2	Jurkat NFkB inh	Gli-Sufu antag	aSyn 5UTR inh	TAG inh	697 NFkB inh
Cc1ccc(C)c(C(=O)CN2C(=O)c3ccccc3S2(=O)=O)c1	-	-	-	-	.	-
Cc1[nH]c2ccccc2c1/C=N/NS(=O)(=O)c1ccccc1	-	-	-	-	-	-
CCn1c(=O)n(CC)c2cc(N3CCCC3)c(NC(=O)c3cccc(C)c3)cc21	-	-	-	-	.	-
CC[n+]1c(/C=C2\Sc3ccccc3N2C)ccc2cccc(C)c21	89	.	87	116	-	.
c1ccc(-c2noc(CC3CCCCC3)n2)cc1	-	-	-	-	-	-
COc1cc(/C=N/NC(=O)c2ccc(COc3cc(C)ccc3C(C)C)cc2)cc(OC)c1O	-	-	-	-	.	-
CCc1nnc(NC(=O)c2ccc(S(=O)(=O)N(C)Cc3ccccc3)cc2)o1	-	-	-	63	-	-
CCN1C/C(=C\c2cccc([N+](=O)[O-])c2)C(=O)/C(=C/c2cccc([N+](=O)[O-])c2)C1	95.0	.	-	.	.	.
CCOC(=O)c1cnc(Nc2nc3ccccc3o2)nc1C	-	-	-	86	.	-
Cc1nc2c(O)c3c(c(O)c2nc1C)C1C=CC3CC1	97.1	.	-	.	-	.
Cc1ccc(S(=O)(=O)N(C)C)cc1NC(=O)C(C)OC(=O)c1ccc2c(c1)OCCO2 (stereo not drawn)	-	-	-	-	-	-
CCN(CC)S(=O)(=O)c1ccc(N2CCOCC2)c(NC(=O)c2nn(C(C)C)c(=O)c3ccccc23)c1	86.1	.	.	.	-	.
COc1ccccc1-c1cc(C(F)(F)F)nc(S(=O)(=O)CCCC(=O)N2CCCCC2C)n1 (stereo not drawn)	96.7	-	-	-	67.0	-
CN(Cc1ccc(Cl)s1)C(=O)CCl	-	-	-	-	65.4	-
COCC(C)n1c(SCc2cc(=O)n3cc(C)ccc3n2)nc2ccccc2c1=O (stereo not drawn)	-	-	-	64.4	-	-
Oc1ccc2ccccc2c1N=Nc1ccc(F)cc1	-	-	-	-	57.8	-
COc1ccccc1-c1cc(C(F)(F)F)nc(S(=O)(=O)CCCC(=O)Nc2cccnc2Cl)n1	90.7	.	-	.	-	.
O=C(c1cc2c(=O)n3ccccc3nc2s1)N1CCc2ccccc2C1	.	-	.	-	.	-
N#Cc1ccccc1NC(=S)NC(=O)c1cccnc1	-	-	-	-	-	-
CC(C)c1cc(C(F)(F)F)n2nc(C(=O)O)cc2n1	-	-	-	-	.	-
O=C(O)CSc1cccnc1Sc1ccc(Cl)cc1	-	-	-	-	-	-
S=C(NCc1ccco1)NC1CCCc2ccccc21 (stereo not drawn)	-	-	-	-	-	-
CCN(CC)C(=O)c1ccc2nc3ccccc3nc2c1	-	-	-	?	.	-
CCCCNc1c(-c2ccc(OC)c(SC3CCCCC3)c2)nc2ccc(C)cn12	96	-	-	.	-	-
O=C(N/N=C/c1ccc([N+](=O)[O-])s1)c1ccccc1	-	-	-	67.5	-	-
SMILES	Shn3 inh set2	Jurkat NFkB inh	Gli-Sufu antag	aSyn 5UTR inh	TAG inh	697 NFkB inh
CC(=O)Cn1ncc(N2CCOCC2)cc1=O	-	-	-	-	-	-
c1ccc(CN2CCC(Nc3nc(-c4cccs4)nc4ccccc34)CC2)cc1	-	-	-	61.8	-	-
Cc1ccccc1NC(=O)/C=C/c1ccc([N+](=O)[O-])s1	93.2	.	78.9	-	.	.
CCn1cc(C(=O)N2CCN(c3ccc(OC)cc3)CC2)c(=O)c2cc(S(=O)(=O)N3CCCCC3)ccc21	-	-	-	-	-	-
CC(C)C(=O)NC(c1cccc([N+](=O)[O-])c1)c1ccc2cccnc2c1O (stereo not drawn)	89.2	-	73.9	90.7	-	-
COc1cccc(C(=O)Oc2c(CN3CCOCC3)cc(Cl)c3cccnc23)c1	-	-	-	89	.	-
O=C(Oc1c(CN2CCOCC2)cc(Cl)c2cccnc12)c1ccccc1Cl	?	-	-	105	-	-

High-throughput results deposited in PubChem by several laboratories.
